Records with an inconclusive call do not appear. Active and inactive are the calls of the source. The call rests on the fitted dose curve; in most records, active means well fitted curve in the direction sought with a large enough effect; inconclusive means small, poorly fitted or top-dose-only effect, or another doubt; inactive means no such curve, though single readings can be large; an effect the other way counts as inactive or inconclusive.
Assays:
JEG-3 = experiment: Primary qHTS to identify gynecologic anti-cancer compounds using libraries of approved drugs and bioactive compounds (AID 1345084); conditions: Gynecologic cancer cell panel viability, ATPlite luminescence, 48 h; series mostly up to 57.5 µM; further: nearly all actives have a fitted effect of over 55% in size; further: potency means the concentration at half of the fitted maximal effect
Procedure, shortened: (§1)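 48 h compound exposure at 37 C, 5% CO2; five-point qHTS. ATPlite luminescence readout of cell ATP.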

OV90 = experiment: as above; conditions: Gynecologic cancer cell panel viability, ATPlite luminescence, 48 h; series mostly up to 57.5 µM
Procedure, shortened: as §1

PA-1 = experiment: as above; conditions: Gynecologic cancer cell panel viability, ATPlite luminescence, 48 h; series mostly up to 57.5 µM
Procedure, shortened: as §1

SKOV3 = experiment: as above; conditions: Gynecologic cancer cell panel viability, ATPlite luminescence, 48 h; series mostly up to 57.5 µM
Procedure, shortened: as §1

Tov-21-G = experiment: as above; conditions: Gynecologic cancer cell panel viability, ATPlite luminescence, 48 h; series mostly up to 57.5 µM
Procedure, shortened: as §1

Tov112D = experiment: as above; conditions: Gynecologic cancer cell panel viability, ATPlite luminescence, 48 h; series mostly up to 57.5 µM
Procedure, shortened: as §1

[1] = Drug repurposing screens with cells derived from glioblastoma tumor samples (AID 1345199); conditions: GBM patient neurospheres viability, ATP luminescence, 48 h; further: nearly all actives have a fitted effect of over 40% in size
Procedure, shortened: (§2)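 Primary testing used CD133+ neurospheres from four GBM patients, seven concentrations, 48 h exposure and ATP-based viability; confirmation added three slower-growing patient lines.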

astro = experiment: as above; conditions: viability, ATP luminescence, 48 h; series mostly up to 45.9 µM
Procedure, shortened: as §2
On the % scale 0 is the no-effect control and ±100 the full control effect.

CNC(=O)c1ccc(N2C(=S)N(c3cnc(C#N)c(C(F)(F)F)c3)C(=O)C23CCC3)cc1F
inactive: Potency (JEG-3) | Potency (OV90) | Potency (PA-1) | Potency (SKOV3) | Potency (Tov-21-G) | Potency (Tov112D)

Cc1cn2c(-c3cn[nH]c3)cnc2c(Nc2ccc(C(=O)N3CCNCC3)cc2F)n1
inactive: Potency (JEG-3) | Potency (OV90)

C[C@]12CC[C@H](O)CC1=CCC1C2CC[C@]2(C)C(n3cnc4ccccc43)=CCC12 (stereo partly specified)
inactive: Potency (JEG-3) | Potency (OV90) | Potency (PA-1) | Potency (SKOV3) | Potency (Tov-21-G) | Potency (Tov112D)

CCCCCCCCCC(=O)N[C@@H](Cc1c[nH]c2ccccc12)C(=O)N[C@H](CC(N)=O)C(=O)N[C@@H](CC(=O)O)C(=O)N[C@@H]1C(=O)NCC(=O)N[C@@H](CCCN)C(=O)N[C@@H](CC(=O)O)C(=O)N[C@H](C)C(=O)N[C@@H](CC(=O)O)C(=O)NCC(=O)N[C@H](CO)C(=O)N[C@@H]([C@@H](C)CC(=O)O)C(=O)N[C@@H](CC(=O)c2ccccc2N)C(=O)O[C@@H]1C
inactive: Potency (JEG-3) | Potency (OV90) | Potency (PA-1) | Potency (SKOV3) | Potency (Tov-21-G) | Potency (Tov112D)

OCc1ccc(-c2ccc(-c3ccc(CO)s3)o2)s1
active: Potency (OV90) 3.16 µM | Potency (PA-1) 0.355 µM | Potency (SKOV3) 12.6 µM
inactive: Potency (JEG-3) | Potency (Tov-21-G)

CNC(=O)c1ccc(-c2cnc3ncc(Cc4ccc5ncccc5c4)n3n2)cc1F
inactive: Potency (JEG-3) | Potency (OV90) | Potency (PA-1) | Potency (SKOV3) | Potency (Tov-21-G) | Potency (Tov112D)

COc1cc(C(=O)NS(=O)(=O)c2ccccc2C)ccc1Cc1cn(C)c2ccc(NC(=O)OC3CCCC3)cc12
inactive: Potency (JEG-3) | Potency (OV90) | Potency (PA-1) | Potency (SKOV3) | Potency (Tov-21-G) | Potency (Tov112D) | activity, negative = cell killing ([1]; at 45.9 µM (top of the series), tumour line B) -14.2% | activity, negative = cell killing ([1]; at 45.9 µM (top of the series), tumour line D) -15.9% | activity, negative = cell killing ([1]; at 46.1 µM (top of the series), tumour line C) 5.07% | Potency (astro)

Reference: PubChem BioAssay (NCATS)
